# From PubChem BioAssay AID1729 (National Center for Advancing Translational Sciences (NCATS), 2009)
# Inconclusive results are not listed. Active and inactive are the calls of the source. Calls follow the shape of the dose curve; as a rule, active = well fitted curve in the direction sought with a large enough effect; inconclusive = small, poorly fitted or top-dose-only effect, or effect the other way, or another doubt; inactive = no such curve, though single readings can be large or run the other way.
# Target: Epidermal growth factor receptor (Homo sapiens) (UniProt P00533)
# Assay: Assay for Inhibitors of the ERK Signaling Pathway using a Homogeneous Screening Assay: EGFR T790M Kinase Inhibition
# Source text: qHTS Assay for Inhibitors of the ERK Signaling Pathway using a Homogeneous Screening Assay
# NIH Chemical Genomics Center [NCGC]
# NIH Molecular Libraries Screening Centers Network [MLSCN]
# Assay Submitter (PI): Dr. Wei Zheng, NCGC/NIH
# The Ras/extracellular-signal-regulated kinase (ERK) mitogen activated protein (MAP) kinase signaling pathway (ERK1/2 cascade) plays is a key role in transmitting signals from the cell surface to the nucleus (Nishida and Gotoh 1993; Chang and Karin, 2001). The cascade is initiated by the small G-protein Ras, which recruits Raf […], where activation occurs. Alternatively, this pathway can be activated by elevating intracellular cAMP.
# Activation of the ERK pathway is essential in increased cell division and cell survival. Sustained and constitutive activation of the ERK pathway, however, has been linked to uncontrolled cell proliferation, increased cell survival, and tumor progression. Thus, the ERK has been as an attractive target for cancer chemotherapy in the past few years (Sebolt-Leopold and Herrera, 2004). […]
# The HTRF kinase assay (components supplied as kit by Cisbio) was chosen for the EGFR and EGFR mutant enzyme assays that applied the time resolved fluorescence resonance energy transfer (TR-FRET) principle. […]
# Chain of Epidermal growth factor receptor (Homo sapiens) (P00533 whole entry T790M, looked up): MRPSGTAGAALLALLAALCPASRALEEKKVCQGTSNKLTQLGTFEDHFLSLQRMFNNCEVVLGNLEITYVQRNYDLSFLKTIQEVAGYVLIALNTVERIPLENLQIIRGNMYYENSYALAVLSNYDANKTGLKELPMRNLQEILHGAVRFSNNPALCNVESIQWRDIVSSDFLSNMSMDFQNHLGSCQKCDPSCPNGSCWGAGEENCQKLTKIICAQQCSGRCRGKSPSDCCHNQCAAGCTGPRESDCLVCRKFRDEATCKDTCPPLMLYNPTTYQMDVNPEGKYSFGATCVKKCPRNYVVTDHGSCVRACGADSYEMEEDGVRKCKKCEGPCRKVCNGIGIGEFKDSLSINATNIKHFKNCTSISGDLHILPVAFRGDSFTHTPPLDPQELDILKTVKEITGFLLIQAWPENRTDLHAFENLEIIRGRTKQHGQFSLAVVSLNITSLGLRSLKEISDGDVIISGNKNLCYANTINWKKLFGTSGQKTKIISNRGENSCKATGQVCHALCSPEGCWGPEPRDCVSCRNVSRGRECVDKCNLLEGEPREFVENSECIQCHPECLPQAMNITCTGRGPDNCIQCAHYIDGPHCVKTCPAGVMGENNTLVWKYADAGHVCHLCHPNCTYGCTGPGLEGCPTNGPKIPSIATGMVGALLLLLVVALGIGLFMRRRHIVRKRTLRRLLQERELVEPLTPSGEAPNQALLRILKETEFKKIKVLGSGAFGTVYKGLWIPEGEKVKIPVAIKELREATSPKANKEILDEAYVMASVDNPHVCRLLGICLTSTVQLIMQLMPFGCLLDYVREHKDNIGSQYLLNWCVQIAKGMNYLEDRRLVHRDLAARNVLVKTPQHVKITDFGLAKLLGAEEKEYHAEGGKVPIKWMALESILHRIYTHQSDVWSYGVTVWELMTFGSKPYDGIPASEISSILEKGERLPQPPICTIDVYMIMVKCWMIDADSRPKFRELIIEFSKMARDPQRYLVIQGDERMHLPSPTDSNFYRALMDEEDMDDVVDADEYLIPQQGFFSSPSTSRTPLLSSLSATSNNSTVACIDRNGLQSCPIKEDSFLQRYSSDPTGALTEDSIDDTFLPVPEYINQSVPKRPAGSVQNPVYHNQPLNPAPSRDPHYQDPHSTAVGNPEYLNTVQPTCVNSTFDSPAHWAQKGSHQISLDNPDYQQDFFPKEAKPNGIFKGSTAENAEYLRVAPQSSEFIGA
row,Compound,outcome
1,CCn1nc(-c2ccccc2)nc2c(=O)n(C)c(=O)nc1-2,inactive
2,Cc1nc2c(=O)n(C)c(=O)nc-2n(C)n1,inactive
